In all, about 50,000 compounds went through this assay and about 800 (1.6%) showed an effect of 50% or more. The sample as a whole holds a higher share of strong results than the screen did.
The compounds below were run against Bcl-2-like protein 10 (Homo sapiens) (UniProt Q9HD36) (assay: Phenotype converters, Bcl-B/TR3 peptide binding displacement, primary biochemical FP (AID 1240;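 also: 0% = Bcl-B with tracer peptide and DMSO and 100% = tracer peptide lacking Bcl-B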)). Details: GST-Bcl-B / FITC-TR3 peptide fluorescence polarization; stronger effect = higher value; compound at 3.75 mg/L.
Bcl-2-like protein 10 (Homo sapiens), sequence (Q9HD36 whole entry, looked up): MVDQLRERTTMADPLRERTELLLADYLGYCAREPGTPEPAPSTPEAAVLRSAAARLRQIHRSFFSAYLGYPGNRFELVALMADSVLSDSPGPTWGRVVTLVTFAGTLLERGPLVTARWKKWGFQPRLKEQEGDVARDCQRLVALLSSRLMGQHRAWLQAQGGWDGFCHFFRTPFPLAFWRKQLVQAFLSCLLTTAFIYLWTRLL

| Compound | displacement [%] |
| --- | --- |
| O=C(Nc1cccc(-c2nc3cc(Cl)ccc3o2)c1)c1ccc(Cl)cc1 | 0.2 |
| COc1cccc(OC)c1C(=O)NCc1ccc(C)cc1 | 2.7 |
| CC(=O)Nc1nonc1-c1nc2ccccc2n1Cc1ccc(C(C)(C)C)cc1 | 52.2 |
| Cc1cc(C)cc(N2C(=O)NC(=O)/C(=C\c3ccsc3)C2=O)c1 | -7.8 |
| O=c1oc2cc(OCc3c(F)c(F)c(F)c(F)c3F)ccc2cc1-c1ccc2ccccc2n1 | -49.7 |
| CCc1ccc(S(=O)(=O)Nc2ccccc2OC)cc1 | 13.8 |
| COc1cccc(C(=O)Nc2ccc3oc(-c4ccc(F)cc4Cl)nc3c2)c1 | 17.1 |
| O=C1c2ccccc2C(=O)c2c1c(Cl)c(Cl)c(Cl)c2N1CCCC1 | 8 |
| Cn1c(=O)c(-c2ccccc2N)nc2ccccc21 | -5.4 |
| O=S1(=O)CCC(NC(=S)N/N=C/c2cccc3ccccc23)C1 (stereo not drawn) | 5.1 |
| COc1ccc(N2CC(C(=O)N/N=C/c3cccs3)CC2=O)cc1 (stereo not drawn) | 65 |
| O=C1/C(=C/c2cn(-c3ccccc3)nc2-c2ccco2)SC(=S)N1C1CCS(=O)(=O)C1 (stereo not drawn) | 11.2 |
| Cc1nn(Cc2cccc(Cl)c2)c(N)c1-c1ccccc1 | -9 |
| O=C(N/N=C/c1cccs1)C1CC(=O)N(c2ccc(Cl)cc2)C1 (stereo not drawn) | -9.3 |
| COc1cc(-c2ccccc2)nc(N)n1 | -5.4 |
| O=C1CC(N2CCN(Cc3ccccc3)CC2)C(=O)N1c1ccc(Cl)c(Cl)c1 (stereo not drawn) | 1.7 |
| CC(C)(C)c1cc(C2=C(N3CCOCC3)C(=O)c3ccccc3C2=O)cc(C(C)(C)C)c1O | 11.6 |
| N#CC(C#N)=Cc1cn(-c2ccccc2)nc1-c1ccc(-c2ccc([N+](=O)[O-])cc2)o1 | -5.9 |
| CCN(CC)c1ccc(/C=C2/SC(NC(C)=O)=NC2=O)cc1 | 61.1 |
| Cc1cccnc1NC(=O)c1cc2c(ccc3ccccc32)oc1=O | 93 |
| O=C(O)CCN1C(=O)/C(=C/c2cn(-c3ccccc3)nc2-c2cccs2)SC1=S | -14.1 |
| CC1(C)Oc2ccc3ccc(=O)oc3c2/C(=C/N2CCOCC2)C1=O | -5.9 |

| Compound | displacement [%] |
| --- | --- |
| COc1ccc(CC(=O)Nc2cccc(NC(=O)c3cccc(Cl)c3)c2)cc1OC | -0.7 |
| N#C/C(=C\c1ccc(-c2cccc(Cl)c2)o1)c1ccc(Cl)cc1 | -3.8 |
| CCOC(=O)C1=C(O)/C(=C/c2ccc(O)cc2)SC1=Nc1ccc(Cl)cc1 | 104 |
| Cc1cc(C)c2[nH]c(O)c(N=NC(=O)c3cccc([N+](=O)[O-])c3)c2c1 | -0.6 |
| C=CCN1C(=O)/C(=C\c2ccccc2OCc2ccc(Cl)cc2)SC1=S | 23.3 |
| Cc1cc(C)c2nc(Nc3nc4ccccc4c(=O)[nH]3)nc(C)c2c1 | 9.2 |
| Cc1cccc(OCCn2cc(C=C3C(=O)NC(=S)NC3=O)c3ccccc32)c1 | 11.2 |
| O=C1c2ccccc2C(=O)c2c1cc(NC1CCCCC1)c1nsnc21 | 15.8 |
| COc1cccc(OCCOc2c(Cl)cc(/C=c3\sc4nc5ccccc5n4c3=O)cc2OC)c1 | 92.6 |
| Nc1nc(SCc2ccc(Cl)cc2)nc2sc3c(c12)CCN(Cc1ccccc1)C3 | 16.8 |
| C=CCNC(=O)c1ccc(OCc2ccccc2)cc1 | 10.2 |
| COc1cc(C2NC(=O)c3c(sc4c3CCN(C)C4)N2)cc(OC)c1OC (stereo not drawn) | 3.2 |
| Cc1ccccc1C(=O)N1CCN(c2nc3ccc([N+](=O)[O-])cc3s2)CC1 | 161 |
| CCc1ccccc1NC(=O)C(F)(Cl)C(F)(F)F (stereo not drawn) | -3.1 |
| COc1ccccc1CC(=O)N1CCN(c2ccc([N+](=O)[O-])cc2)CC1 | 11.9 |
| CCOc1ccccc1C(=O)Nc1ccc(N2CCOCC2)cc1 | 3.2 |
| N#C/C(=C\c1ccc(-c2cccc(C(F)(F)F)c2)o1)c1ccc(Cl)cc1 | -15.3 |
| Cc1cc(N2C(=O)NC(=O)/C(=C\c3ccco3)C2=O)ccc1Br | 74 |
| Cc1ccc(-c2ccccc2)n1-c1cccc(C(=O)O)c1 | 1.2 |
| Oc1ccc(Br)cc1CN1CCN(Cc2c[nH]c3ccccc23)CC1 | -2.7 |
| COc1ccc(-n2nc3ccc(NC(=O)COc4ccccc4Cl)cc3n2)cc1 | 19.9 |
| O=C(Nc1ccc2c(c1)OCCO2)c1ccc(Br)cc1 | -0.2 |

| Compound | displacement [%] |
| --- | --- |
| Cc1ccc(C(=O)NC(NC(=S)Nc2cccc3ccccc23)C(Cl)(Cl)Cl)cc1 (stereo not drawn) | 54.9 |
| Oc1ccccc1C=Nc1ccc2c(c1)ncn2-c1ccccc1 | 15.5 |
| O=S(=O)(Nc1nc2ccccc2nc1Nc1cccc(O)c1)c1ccc(Cl)cc1 | 7.1 |
| COc1ccc(/C(N)=N/OC(=O)c2ccc(C)c([N+](=O)[O-])c2)cc1 | -1.8 |
| COc1cc(CN2CCN(Cc3ccccn3)CC2)cc(OC)c1OC | -5.1 |
| Cc1cccc(NC(=O)c2ccccc2NC(=O)c2cccs2)c1C | 9.5 |
| COC(=O)C1=C(C(=O)OC)SC(=C2C(=S)C(C)(C)N(C(=O)c3cccc(F)c3)c3ccc(OC)cc32)S1 | -7.9 |
| COC(=O)c1ccccc1NC(=O)c1cc(-c2ccc(OC)cc2OC)nc2ccccc12 | -3 |
| COc1cccc(C2C(C(=O)Nc3ccccc3)=C(C)N=c3s/c(=C\c4ccc(N(C)C)cc4)c(=O)n32)c1 (stereo not drawn) | 73.6 |
| CCOc1ccc2oc(-c3ccccc3)c(C(=O)O)c2c1 | 5.4 |
| CN(C)c1ccc(/C=N/NC(=O)Cn2c3ccccc3c(=O)c3ccccc32)cc1[N+](=O)[O-] | 2.3 |
| CC(/C=C1\SC(N2CCN(C3=NC(=O)/C(=C\C(C)=C\c4ccccc4)S3)CC2)=NC1=O)=C\c1ccccc1 | -9 |
| Cc1ccc(C(=O)N2C(C)CCCC2C)cc1[N+](=O)[O-] (stereo not drawn) | -4 |
| CCOc1ccc(/C=C2\SC(=S)N(CCC(=O)Nc3cccnc3)C2=O)cc1 | 77 |
| O=C(CCCN1C(=O)/C(=C/c2ccccc2)SC1=S)Nc1ccccc1C(=O)O | 2 |
| Cc1ccc(NC(=O)c2cc3cc([N+](=O)[O-])ccc3oc2=O)cc1 | 13.5 |
| N#C/C(=N/Nc1cccc(C(F)(F)F)c1)c1nc(-c2ccccc2)cs1 | -4.4 |
| Cc1ccccc1NC(=O)CN(c1ccc(Oc2ccccc2)cc1)S(C)(=O)=O | 1.7 |
| Cc1cc(OCC(=O)NC2C3CC4CC(C3)CC2C4)ccc1Br (stereo not drawn) | -6.7 |
| COC(=O)c1c(NC(=O)Nc2ccc(Cl)c(Cl)c2)sc2c1CCC2 | 11.8 |
| O=C1NC(=O)N(c2ccc(Br)cc2)C(=O)/C1=C/c1ccco1 | 30.1 |
| Cc1ccccc1/[N+]([O-])=C/c1cccs1 | 0.1 |

| Compound | displacement [%] |
| --- | --- |
| CC(NC(=O)c1ccccc1)C12CC3CC(CC(C3)C1)C2 (stereo not drawn) | 39.3 |
| CCCCS(=O)CC(O)COC(C)C (stereo not drawn) | -1.5 |
| COc1cc(/C=C2/C(=O)NC(=O)N(c3ccc(C)cc3)C2=O)ccc1OCCOc1ccc([N+](=O)[O-])cc1 | 10.8 |
| CCOc1ccc(N2C(=O)S/C(=C\c3ccccc3OC)C2=O)cc1 | 32.7 |
| O=c1c2ccccc2nc(/C=C/c2cccc([N+](=O)[O-])c2)n1-c1cccc2ccccc12 | 5 |
| CCOC(=O)c1cc(C#N)c(SCc2ccccc2)[nH]c1=O | -2.6 |
| CN(c1ccccc1)c1ccc(C=C2C(=O)NC(=O)NC2=O)cc1 | 19.6 |
| COc1cc(/C=C2\C=C(c3ccc(Cl)cc3)OC2=O)cc(Br)c1OC | -9.5 |
| CCOC(=O)C1=C(O)/C(=C\c2ccc([N+](=O)[O-])cc2)N=C1C | 1.5 |
| O=C(Nc1ccc2nn(-c3ccc(Cl)cc3)nc2c1)c1ccccn1 | 91 |
| O=C1C(=O)N(c2cccc(Br)c2)C(c2ccccc2)/C1=C(/O)c1ccccc1 (stereo not drawn) | 12 |
| O=C(NCc1ccccn1)C(=O)Nc1ccccc1F | -20.9 |
| CS(=O)(=O)N(CC(=O)Nc1cccc(Br)c1)c1ccc(Oc2ccccc2)cc1 | 1.9 |
| CC(C)C(=O)Nc1ccc(I)cc1Cl | 11.1 |
| CCOC(=O)c1ccc(NC(=O)/C=C/c2ccc(Cl)cc2)cc1 | 16.8 |
| COc1ccc(OC)c(/C=C2N=C(/C=C/c3ccccc3)OC/2=O)c1 | 9.6 |
| N#C/C(=C\c1ccc(-c2ccc(Br)cc2)o1)C(N)=O | 4.6 |
| CCOc1ccc(C(=O)Nc2ccc(-c3nc4ccc(C)cc4o3)cc2)cc1Cl | 104 |
| COc1ccc(/C=C(\C#N)c2nc3ccccc3[nH]2)cc1OC | 11 |
| O=c1/c(=C\c2ccc(OCc3cccc4ccccc34)cc2)sc2nc3ccccc3n12 | 11.6 |
| O=C1C(=Cc2ccc(OCc3ccc(F)cc3)c(Br)c2)C(=O)c2ccccc21 | 19.1 |
| Cc1ccc(S(=O)(=O)N/N=C/c2ccc(-c3ccc([N+](=O)[O-])cc3Cl)o2)cc1 | -9.8 |

| Compound | displacement [%] |
| --- | --- |
| COC1=C(c2ccccc2)C(=O)c2ccccc2C1=O | -8.5 |
| O=C1/C(=C/c2ccc(-c3ccccc3[N+](=O)[O-])o2)SC(=S)N1c1cccc(Cl)c1 | 73.5 |
| CCCCOP(=O)(OCCCC)C(Nc1ccccc1)c1ccc(OC)cc1 (stereo not drawn) | 52.1 |
| COc1ccc(N2C(=O)C3C4C=CC(C4=C(C)C)C3C2=O)cc1 (stereo not drawn) | 120 |
| C=CCc1ccccc1OCCOc1ccc(/C=c2\sc3nc4ccccc4n3c2=O)cc1OCC | 100 |
| O=C1c2cccc3c(N4CCCCC4)ccc(c23)C(=O)N1CCO | 66.1 |
| CN(C)CCCNC(=O)c1ccc2sc3cc(=O)c(N)cc-3nc2c1 | 44.6 |
| CC(=O)N(CCC1(Cc2ccccc2)CCOC(C)(C)C1)Cc1ccccc1 (stereo not drawn) | 7.8 |
| Cc1cccc(NC(=O)c2ccc(-c3ccc(C)c(Cl)c3)o2)c1 | 69.8 |
| COc1ccc(Br)cc1C(=O)Nc1ccc2oc(-c3ccccc3)nc2c1 | -2.9 |
| Cc1cc(/C=C2\C(=O)NC(=S)N(c3ccc(Br)cc3)C2=O)c(C)n1C | -2.4 |
| O=C(NNC(=O)c1cccc(Cl)c1)c1cccc(F)c1 | -4.7 |
| N#C/C(=C\c1ccc(-c2cccc(Cl)c2)o1)c1ccccc1 | -6.4 |
| C=CCN1C(=O)/C(=C\c2cn(Cc3ccc([N+](=O)[O-])cc3)c3ccccc23)C(=O)NC1=S | 87.4 |
| COc1ccc(C(=O)c2c(N)c(C#N)c(C)n2-c2ccccc2)cc1 | 9.3 |
| O=C1NC(=S)N/C1=C\c1ccccc1 | 0.7 |
| O=C(Nc1cc([N+](=O)[O-])ccc1Cl)c1cc(-c2ccc(Cl)cc2)nc2ccccc12 | 13.6 |
| Cc1cc(C)c(NC(=O)c2ccccc2[N+](=O)[O-])c(C)c1 | 13.5 |
| CC(C)NC(=O)C1CC1(c1ccccc1)c1ccccc1 (stereo not drawn) | 4.7 |
| C=C(C)CNC(=S)NC1=C(C)N(C)N(c2ccccc2)C1=C | -10.7 |
